Measurements: PubChem BioAssay (EPA / NIEHS)
More than one record can exist for a structure, and the calls need not agree. Activity calls are given as the source filed them. How the source made its calls: active means hit-call score of the fitted dose curve at least 0.9, where 1 is the maximum; inactive means score below 0.9.

test system: not listed separately; test: ATG_ERE_CIS: Attagene CIS-FACTORIAL HepG2 Assay for Estrogen Response Element (ERE) (AID 2282940); conditions: HepG2 ERE cis-reporter, Attagene RNA transcript; actives raise or lower the signal
Outline: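 Transient MRTU transfection of human HepG2; cis-element promoters; 24 h dosing; total RNA → RT (oligo dT) → PCR → 6-FAM primer extension → HpaI digest → CE fluorescence. Bidirectional fit, DMSO baseline.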

| Compound | AC50 | outcome |
| --- | --- | --- |
| CC1(C)C(C=C(Cl)Cl)C1C(=O)OCc1cccc(Oc2ccccc2)c1 (stereo not drawn) | 21.3 µM (active) |  |
| CCCOC(=O)c1ccc(C(=O)OCCC)nc1 |  | inactive |
| O=C(Nc1ccc([N+](=O)[O-])cc1Cl)c1cc(Cl)ccc1O |  | inactive |
| COc1nc(C)nc(NC(=O)NS(=O)(=O)c2ccccc2OCCCl)n1 |  | inactive |
| N#CSCSc1nc2ccccc2s1 |  | inactive |
| CCC(O)=C1C(=O)CC(C(=O)O)CC1=O (stereo not drawn) |  | inactive |
| CSC(=O)c1cccc2nnsc12 |  | inactive |
| O=C(O)C1(C(=O)Nc2ccc(Cl)cc2Cl)CC1 |  | inactive |
| CC(=O)S[C@@H]1CC2=CC(=O)CC[C@]2(C)[C@H]2CC[C@@]3(C)[C@@H](CC[C@@]34CCC(=O)O4)[C@H]12 |  | inactive |
| CC(C)CCCCCCc1ccc(O)cc1 | 644 nM (active) [middle of 4 runs] |  |
| CCCCOC(=O)[C@@H](C)Oc1ccc(Oc2ccc(C(F)(F)F)cn2)cc1 | 59.1 µM (active) |  |
| CC(=O)[C@H]1CC[C@H]2[C@@H]3CCC4=CC(=O)CC[C@]4(C)[C@H]3CC[C@]12C | 1.27 µM (active) [middle of 4 runs] |  |
| CCCCOC(=O)C(C)Oc1ccc(Oc2ccc(C(F)(F)F)cn2)cc1 (stereo not drawn) |  | inactive |
| CCCCC(CC)CN1C(=O)C2C3C=CC(C3)C2C1=O (stereo not drawn) |  | inactive |
| CCN(CC)C(=O)c1cccc(C)c1 |  | inactive |
| COC(=O)c1cccc(C)c1S(=O)(=O)NC(=O)Nc1nc(OCC(F)(F)F)nc(N(C)C)n1 |  | inactive |
| OB(O)O |  | inactive |
| CCCN(CCC)C(=O)SCC |  | inactive |
| CCOC(=O)COc1cc(-n2ncc(C(F)(F)F)c(C)c2=O)c(F)cc1Cl |  | inactive |
| CCCCCOC(=O)COc1cc(N2C(=O)C3=C(CCCC3)C2=O)c(F)cc1Cl |  | inactive |

test system: not listed separately; test: ATG_Ets_CIS: Attagene CIS-FACTORIAL HepG2 Assay for human Erythroblast Transformation Specific (ETS) (AID 2282941); conditions: HepG2 ETS cis-reporter transcription, actives raise or lower the signal
Outline: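 After transient cis-reporter transfection, HepG2 cells receive test chemical for 24 h. Reporter mRNA levels, measured by RT-PCR and capillary electrophoresis fluorescence, are analysed bidirectionally relative to the DMSO baseline.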

| Compound | outcome | AC50 |
| --- | --- | --- |
| CC1(C)C(C=C(Cl)Cl)C1C(=O)OCc1cccc(Oc2ccccc2)c1 (stereo not drawn) | inactive |  |
| CCCOC(=O)c1ccc(C(=O)OCCC)nc1 | inactive |  |
| O=C(Nc1ccc([N+](=O)[O-])cc1Cl)c1cc(Cl)ccc1O | inactive |  |
| COc1nc(C)nc(NC(=O)NS(=O)(=O)c2ccccc2OCCCl)n1 | inactive |  |
| N#CSCSc1nc2ccccc2s1 | inactive |  |
| CCC(O)=C1C(=O)CC(C(=O)O)CC1=O (stereo not drawn) | inactive |  |
| CSC(=O)c1cccc2nnsc12 | inactive |  |
| C[C@]12C[C@H](O)[C@H]3[C@@H](CCC4=CC(=O)CC[C@@]43C)[C@@H]1CC[C@@H]2C(=O)CO | inactive |  |
| O=C(O)C1(C(=O)Nc2ccc(Cl)cc2Cl)CC1 | inactive |  |
| COC(=O)c1ccc(I)cc1S(=O)(=O)NC(=O)Nc1nc(C)nc(OC)n1 | inactive |  |
| CC(=O)S[C@@H]1CC2=CC(=O)CC[C@]2(C)[C@H]2CC[C@@]3(C)[C@@H](CC[C@@]34CCC(=O)O4)[C@H]12 | inactive | 100 µM (active) |
| CCNc1nc(N)nc(Cl)n1 | inactive |  |
| CC(C)CCCCCCc1ccc(O)cc1 | inactive | 17.1 µM (active) |
| CCCCOC(=O)[C@@H](C)Oc1ccc(Oc2ccc(C(F)(F)F)cn2)cc1 | inactive |  |
| C#C[C@]1(O)CC[C@H]2[C@@H]3CCC4=CC(=O)CC[C@@H]4[C@H]3CC[C@@]21CC | inactive |  |
| CCCCC(CC)COC(=O)c1ccccc1C(=O)O (stereo not drawn) | inactive |  |
| CCOC(=O)[C@H](C)Oc1ccc(Oc2nc3ccc(Cl)cc3o2)cc1 | inactive |  |
| CC(=O)[C@H]1CC[C@H]2[C@@H]3CCC4=CC(=O)CC[C@]4(C)[C@H]3CC[C@]12C | inactive |  |
| CCCCOC(=O)C(C)Oc1ccc(Oc2ccc(C(F)(F)F)cn2)cc1 (stereo not drawn) | inactive |  |
| CCCCC(CC)CN1C(=O)C2C3C=CC(C3)C2C1=O (stereo not drawn) | inactive |  |
| CCOC(=O)C(C)Oc1ccc(Oc2nc3ccc(Cl)cc3o2)cc1 (stereo not drawn) | inactive |  |
| CCN(CC)C(=O)c1cccc(C)c1 | inactive |  |
| COC(=O)c1cccc(C)c1S(=O)(=O)NC(=O)Nc1nc(OCC(F)(F)F)nc(N(C)C)n1 | inactive |  |
| OB(O)O | inactive |  |
| CCCCOCCOCCOCc1cc2c(cc1CCC)OCO2 | inactive |  |
| CCCN(CCC)C(=O)SCC | inactive |  |
| CCCOC(=O)NCCCN(C)C | inactive |  |
| c1ccc(Nc2ccccc2)cc1 | inactive |  |
| CCOC(=O)COc1cc(-n2ncc(C(F)(F)F)c(C)c2=O)c(F)cc1Cl | inactive |  |
| CCCCCOC(=O)COc1cc(N2C(=O)C3=C(CCCC3)C2=O)c(F)cc1Cl | inactive |  |

molecular target: Hepatocyte nuclear factor 3-beta (Homo sapiens) (UniProt Q9Y261); test: ATG_FoxA2_CIS: Attagene CIS-FACTORIAL HepG2 Assay for human Forkhead box A2 (FOXA2) (AID 2282942); conditions: HepG2 cis-reporter transcription factor activity, 24 h; actives raise or lower the signal
Sequence (Q9Y261 whole entry, looked up): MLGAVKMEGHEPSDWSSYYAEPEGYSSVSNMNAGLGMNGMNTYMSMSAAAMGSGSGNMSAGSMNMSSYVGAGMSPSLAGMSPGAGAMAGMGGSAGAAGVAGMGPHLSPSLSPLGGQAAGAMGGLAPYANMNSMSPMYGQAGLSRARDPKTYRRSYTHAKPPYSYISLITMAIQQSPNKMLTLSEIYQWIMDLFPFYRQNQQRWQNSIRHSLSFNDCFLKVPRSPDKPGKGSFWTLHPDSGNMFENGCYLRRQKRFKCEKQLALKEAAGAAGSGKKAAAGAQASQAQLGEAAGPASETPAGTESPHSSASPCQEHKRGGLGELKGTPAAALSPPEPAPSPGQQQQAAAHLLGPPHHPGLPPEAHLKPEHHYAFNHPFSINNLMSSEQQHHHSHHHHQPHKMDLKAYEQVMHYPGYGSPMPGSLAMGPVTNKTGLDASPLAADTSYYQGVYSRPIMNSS
Outline: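 Measured: reporter mRNA induction or loss in HepG2 transiently carrying multiple cis-regulated reporter units, 24 h after dosing. Quantified by RT-PCR plus capillary electrophoresis, normalised to DMSO.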

| Compound | outcome | AC50 |
| --- | --- | --- |
| CC1(C)C(C=C(Cl)Cl)C1C(=O)OCc1cccc(Oc2ccccc2)c1 (stereo not drawn) | inactive |  |
| CCCOC(=O)c1ccc(C(=O)OCCC)nc1 | inactive |  |
| O=C(Nc1ccc([N+](=O)[O-])cc1Cl)c1cc(Cl)ccc1O | inactive |  |
| COc1nc(C)nc(NC(=O)NS(=O)(=O)c2ccccc2OCCCl)n1 | inactive |  |
| N#CSCSc1nc2ccccc2s1 | inactive |  |
| CCC(O)=C1C(=O)CC(C(=O)O)CC1=O (stereo not drawn) | inactive |  |
| CSC(=O)c1cccc2nnsc12 | inactive |  |
| C[C@]12C[C@H](O)[C@H]3[C@@H](CCC4=CC(=O)CC[C@@]43C)[C@@H]1CC[C@@H]2C(=O)CO | inactive |  |
| O=C(O)C1(C(=O)Nc2ccc(Cl)cc2Cl)CC1 | inactive |  |
| COC(=O)c1ccc(I)cc1S(=O)(=O)NC(=O)Nc1nc(C)nc(OC)n1 | inactive |  |
| CC(=O)S[C@@H]1CC2=CC(=O)CC[C@]2(C)[C@H]2CC[C@@]3(C)[C@@H](CC[C@@]34CCC(=O)O4)[C@H]12 | inactive |  |
| CCNc1nc(N)nc(Cl)n1 | inactive |  |
| CC(C)CCCCCCc1ccc(O)cc1 | inactive | 21.8 µM (active) |
| CCCCOC(=O)[C@@H](C)Oc1ccc(Oc2ccc(C(F)(F)F)cn2)cc1 | inactive |  |
| C#C[C@]1(O)CC[C@H]2[C@@H]3CCC4=CC(=O)CC[C@@H]4[C@H]3CC[C@@]21CC | inactive |  |
| CCCCC(CC)COC(=O)c1ccccc1C(=O)O (stereo not drawn) | inactive |  |
| CCOC(=O)[C@H](C)Oc1ccc(Oc2nc3ccc(Cl)cc3o2)cc1 | inactive |  |
| CC(=O)[C@H]1CC[C@H]2[C@@H]3CCC4=CC(=O)CC[C@]4(C)[C@H]3CC[C@]12C | inactive |  |
| CCCCOC(=O)C(C)Oc1ccc(Oc2ccc(C(F)(F)F)cn2)cc1 (stereo not drawn) | inactive |  |
| CCCCC(CC)CN1C(=O)C2C3C=CC(C3)C2C1=O (stereo not drawn) | inactive |  |
| CCOC(=O)C(C)Oc1ccc(Oc2nc3ccc(Cl)cc3o2)cc1 (stereo not drawn) | inactive |  |
| CCN(CC)C(=O)c1cccc(C)c1 | inactive |  |
| COC(=O)c1cccc(C)c1S(=O)(=O)NC(=O)Nc1nc(OCC(F)(F)F)nc(N(C)C)n1 | inactive |  |
| OB(O)O | inactive |  |
| CCCCOCCOCCOCc1cc2c(cc1CCC)OCO2 | inactive |  |
| CCCN(CCC)C(=O)SCC | inactive |  |
| CCCOC(=O)NCCCN(C)C | inactive |  |
| c1ccc(Nc2ccccc2)cc1 | inactive |  |
| CCOC(=O)COc1cc(-n2ncc(C(F)(F)F)c(C)c2=O)c(F)cc1Cl | inactive |  |
| CCCCCOC(=O)COc1cc(N2C(=O)C3=C(CCCC3)C2=O)c(F)cc1Cl | inactive |  |
